Test results from PubChem BioAssay AID686978 (National Center for Advancing Translational Sciences (NCATS), 2013).
The campaign covered roughly 420,000 compounds. About 64,000 (15%) were called active. Not shown: some 27% with an inconclusive outcome. These entries were drawn from the full list. Unmarked numbers belong to inactive results. Calls follow the shape of the dose curve; as a rule, active = well fitted inhibition curve with a large enough effect; inconclusive = small, poorly fitted or top-dose-only effect; inactive = flat fitted curve, though single readings scatter.

Assay: qHTS for Inhibitors of human tyrosyl-DNA phosphodiesterase 1 (TDP1): qHTS in cells in absence of CPT; also: nearly all actives have a fitted effect of over 55% in size
Conditions: DT40 Tdp1-/- hTDP1 cells, no CPT, ATP luminescence, 48 h; activity change, negative = growth inhibition: at 46.2 µM (top of the series)
Summary of the method: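 Chicken DT40 Tdp1-/- cells stably complemented with human TDP1 were seeded at 400 cells/well with DMSO in place of 20 nM camptothecin. After compound pinning, cells grew at least 48 hr at 37 °C; viability read by CellTiter-Glo luminescence.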
% is scaled to controls: 0 for no effect and ±100 for the full control effect; potency is read from the fitted curve at half-maximal effect.

Compound | activity change, negative = growth inhibition | Potency
O=C(Nc1ccccc1C(F)(F)F)c1nc(S(=O)(=O)Cc2ccccc2F)ncc1Cl | – | 0.708 µM (active)
O=C(/C=C/Sc1ncn[nH]1)c1ccc(Cl)cc1 | – | 2.59 µM (active)
Clc1ccc(Nc2ccc3ccccc3n2)cc1 | -21% | –
N#CCCn1ncc2ccccc21 | -13.1% | –
Cc1[nH]n(C)c(=O)c1N=Nc1ccc(S(C)(=O)=O)cc1 | -14.6% | –
COCCNC(=O)C(OC(=O)c1cccs1)c1ccc(F)cc1 (configuration not stated) | -11.5% | –
CSCCC(NC(=O)c1ccc(Cl)cc1Cl)C(=O)NNC(=O)c1csc(N2CCOCC2)n1 (configuration not stated) | 15.3% | –
COc1ccccc1Cn1c(C)nnc1-c1cnn(C)c1N | 8.14% | –
CC(=O)NCCC(=O)Nc1nc(-c2ccc3c(c2)OCCO3)cs1 | -6.56% | –
COc1cccc(NC(=S)NCCCN2CCOCC2)c1 | -0.715% | –
COc1cc(NC(=O)c2[nH]cnc2C(N)=O)cc(C(=O)Nc2cccc(C(F)(F)F)c2)c1 | – | 18.4 µM (active)
CCOCCc1c(O)nc(SCC(=O)NCc2ccco2)[nH]c1=O | -7.98% | –
COc1ccc(OC)c(-n2cc3c(=O)n(C)c(=O)n(C)c3c2)c1 | – | 14.6 µM (active)
c1ccc2c(C[n+]3csc4ccccc43)cccc2c1 | – | 0.82 µM (active)
Cc1ccccc1NC(=O)c1ccccc1NS(=O)(=O)c1cccc2cccnc12 | 3.69% | –
COc1ccc(NC(=O)N2CCCC2C(=O)NCc2ccccc2Cl)cc1 (configuration not stated) | – | inactive
Cc1c(NC(=O)Nc2ccccc2Cl)sc(=S)n1C | 9.06% | –
O=C(O)C1=C[C@H](c2cccs2)C[C@H](OCCCCO)O1 | -2.91% | –
O=C(CN1CCC(O)(c2cccc(C(F)(F)F)c2)CC1)NCCc1ccccc1 | – | 11.6 µM (active)
CC(Sc1ncnc2c1cnn2-c1ccccc1)C(=O)Nc1ccc(N2CCOCC2)cc1 (configuration not stated) | -1.88% | –
CC(C)C[C@H]1CN=C(Nc2ccccc2)N1CC1CCCCC1 | – | 16.4 µM (active)
CC(C)C(=O)Nc1nnc(Sc2ccc(N(C)C)cc2)s1 | -19% | –
O=C(NNS(=O)(=O)c1ccc(F)cc1)C1CCCCC1 | -11.3% | –

Compound | activity change, negative = growth inhibition | Potency
CSc1ccccc1NC(=O)c1cc(Cl)sc1Cl | -11.3% | –
Nc1ccc(C(=O)NCc2ccccc2)cc1 | 2.25% | –
CC(C)NC(=O)c1nn(-c2ccccc2F)nc1CO | -8.91% | –
COc1ccc(Cn2c(=O)oc3ccccc32)cc1 | -21.5% | –
CC1(C)Oc2ccc(C(=O)N3CCOCC3)cc2N(CC(=O)Nc2ccccc2)C1=O | -9.51% | –
COc1ccc(CCC(=O)OCC(=O)Nc2ccc(C)c(S(=O)(=O)N(C)C)c2)cc1 | -4.58% | –
CCN(CC)S(=O)(=O)c1ccc(N2CCOCC2)c(C(=O)O)c1 | -3.19% | –
CCc1cccc(CC)c1NC(=S)NCc1ccc2[nH]c(C)cc2c1 | – | 18.4 µM (active)
CCOC(=O)C1CCN(C(=O)Nc2ccc(C)c(Cl)c2)CC1 | -18.4% | –
COc1ccc(C(=O)N(C)CC(O)c2ccccc2)cc1OC1CCN(C(C)=O)CC1 (configuration not stated) | 18.6% | –
COC(=O)c1ccc(/C=N\n2c(C)nnc2C)cc1 | -0.419% | –
CC(C)CNS(=O)(=O)c1ccc(OCC(=O)Nc2ccc3c(c2)OCO3)c(Cl)c1 | 2.5% | –
CCN(c1ccccc1)S(=O)(=O)c1ccc(OCC(=O)N2CCCC2)cc1 | -17.5% | –
CCn1c(-c2ccoc2C)n[nH]c1=S | -8.7% | –
Cc1ccnc(NC(=O)C(C)N2C(=O)c3ccccc3C2=O)c1 (configuration not stated) | 24.5% | –
Cc1ccc(C)c(N2CCN(C(=O)CCc3c(C)nc4c(c3C)c(=O)n(C)c(=O)n4C)CC2)c1 | -2.29% | –
Cc1cccc(N(C)C(=O)c2cc3c(=O)[nH]c4ccc(C)cc4c3s2)c1 | – | 5.17 µM (active)
COc1ccccc1/C=C/C(=O)NC1CC2CCC1C2 (configuration not stated) | -20.8% | –
C/C(=N/OC(=O)c1c(-c2c(F)cccc2Cl)noc1C)c1cnccn1 | 23.1% | –
Cc1cccc(N2CCN(C(=O)c3cc4c(=O)[nH]c5ccccc5c4n3C)CC2)c1C | – | 18.4 µM (active)
CN1CN(C)c2ccc([N+](=O)[O-])c3cccc1c23 | -15.8% | –
CC(=O)N1c2ccccc2CC1C(=O)N1CCN(c2ccc(F)cc2)CC1 (configuration not stated) | -10.2% | –
Cc1ccc(S(=O)(=O)N2[C@@H](c3ccccc3F)C(C(=O)O)=CC[C@H]2c2ccc(Cl)cc2)cc1 | -17.6% | –

Compound | activity change, negative = growth inhibition | Potency
COC(=O)[C@H](Cc1ccccc1)NC(=O)Nc1ccc(OC)cc1 | -9.61% | –
Nc1nc(CSc2nnnn2-c2ccccc2)nc(Nc2ccccc2)n1 | -11.6% | –
C/C(=N\NC(=O)c1ccccc1F)c1ccccn1 | – | 0.517 µM (active)
Cc1ccccc1NC(=O)CSc1ccc2nnc(-c3ccccn3)n2n1 | -11.4% | –
Cc1ccc(S(=O)(=O)NCCc2nnc3ccc(SCc4cccnc4)nn23)cc1 | -1.62% | –
CCOCCCNC(=O)C(NC(=O)c1ccc(=O)[nH]c1)c1ccc(Cl)cc1 (configuration not stated) | -14.6% | –
O=C(Cn1nnc(-c2ccccc2)n1)NCc1ccc2c(c1)OCO2 | -21.4% | –
COc1ccc(OC)c2sc(N3CCN(C(=O)C4COc5ccccc5O4)CC3)nc12 (configuration not stated) | – | 16.4 µM (active)
Cc1nn(C(C)CC(=O)O)c(C)c1C (configuration not stated) | 5.41% | –
CCc1noc(C)c1C(=O)N1CCCSC1=Nc1ccccc1OC | 2.59% | –
CCC(C(=O)N1CCN(S(=O)(=O)c2sc(C(=O)O)c(C)c2C(=O)O)CC1)c1ccccc1 (configuration not stated) | 21.9% | –
CCC1OC(c2ccc([N+](=O)[O-])cc2)=Nc2ccccc21 (configuration not stated) | -0.861% | –
O=C1NC2(CCCCC2)N=C1c1ccccc1 | 0.724% | –
CCc1nnc(NC(=O)CSc2nnc(COc3ccc(C#N)cc3)n2-c2ccccc2)s1 | -9.91% | –
COc1cc(Cl)c(C)cc1NC(=O)COC(=O)c1cc(SC)ccc1Cl | 1.67% | –
Nn1cnnc1N/N=C/c1cc([N+](=O)[O-])c(Cl)cc1Cl | 2.17% | –
C=CC1=C(C(=O)O)N2C(=O)[C@@H](NC(=O)/C(=N\OCC(=O)O)c3csc(N)n3)[C@H]2SC1 | -8.95% | –
O=C(O)c1ccccc1OCc1ccccc1Cl | 0.336% | –
Cn1cnc(S(=O)(=O)Nc2ccc3c(c2)OCCO3)c1 | -17.1% | –
Cc1cccnc1NC(=O)CSc1nnc(COc2ccc(C(C)C)cc2)n1C | -9.74% | –
CC(NS(=O)(=O)c1ccccc1)c1n[nH]c(=S)n1-c1ccccc1 (configuration not stated) | -1.17% | –
